This is an account of results in PubChem BioAssay (NCATS).

Active and inactive are the calls of the source. The call rests on the fitted dose curve; in most records, active means well fitted inhibition curve with a large enough effect; inconclusive means small, poorly fitted or top-dose-only effect; inactive means no such curve, though single readings can be large or run the other way.

A short description of the assay: qHTS assay for measurement of the activity of small molecule inhibitors on Zika virus induced Caspase-3 activity in human astrocytoma cells (AID 1224859). The following applies: SNB-19 ZIKV-induced caspase-3/7, luminescence, 6 h; series mostly up to 45.7 µM. From the text: National Center for Advancing Translational Sciences [NCATS]
Johns Hopkins University School of Medicine
Increase in the Caspase-3 activity indicates an activation of apoptosis cell death pathway caused by Zika virus infection in certain types of neuronal cells including human neural progenitor cells (hNPCs), astrocytes, and astrocytoma cell line (SNB-19). This cell-based caspase-3 activity assay measures the increased caspase-3 activity in the astrocytoma cell line (SNB-19) after a 6-hour Zika virus infection with a luminescence readout. A decrease in the luminescence signal in this assay by small molecule treatment indicates an inhibitory effect of that small molecule on the Zika virus induced caspase-3 activity that may correlate with its effect on reduction of Zika virus caused cell death.
The medium for SNB-19 cells is composed of RPMI 1640 (ATCC, Cat.# 30-2001), 10% fetal bovine serum (FBS) (GE healthcare Life Sciences, Cat.# SH30071.03), and 1% Pen/Strep (Gibco, Cat.# 15140-122). A Caspase-Glo 3/7 assay kit (catalog number G8092; Promega, Madison, WI) was used to detect caspase-3 activity induced by Zika virus infection in human cells. The reagent mixture was reconstituted as described in the protocol from the manufacturer. Polystyrene tissue culture treated and PDL coated white plates were obtained from Greiner Bio-One (Monroe, NC). Cells were seeded in 384- or 1536-well assay plates and cultured at 37 C with 5% CO2 for 16 to 20 hours. The typical cell seeding density in the 1536-well plate assay is 250 cells/well in 3ul medium for SNB-19 cells in tissue culture treated plates. Compounds were added to cells and incubated for one hour before addition of ZIKV solution to cells (2 FFU/cell). After incubation at 37 C with 5% CO2 for 6 hours, the reagent mixture of Caspase-Glo 3/7 assay kit was added to each well, followed by incubation at room temperature for 30 minutes. The luminescence intensity of the assay plates was measured using a ViewLux plate reader (PerkinElmer). Data were normalized by using the cell-containing wells without ZIKV as a negative control (0% induction of caspase 3/7 activity) and wells containing ZIKV infected cells (Caspase-3 activity induced) as a positive control (100% induction of caspase 3 activity). The percentage inhibitions of the increased Caspase-3 activity by small molecule inhibitors were then calculated.
In general terms: In qHTS, concentration-response curves come from the screen itself.
Consider `Clc1ccccc1N1CCNCC1`, for which the outcome was inactive.
Next, `ClCCN1CCCC1`: “inactive”.
`NNc1ccccc1`: the result was inactive.
In the case of `O=C(N/N=C/c1ccc([N+](=O)[O-])o1)c1cc([N+](=O)[O-])cc([N+](=O)[O-])c1O` it was “inactive”; in that of `COc1cccc(C(=O)CCN[C@@H](C)[C@H](O)c2ccccc2)c1`, “inactive”; in that of `O=c1oc2ccccc2c(O)c1Cc1c(O)c2ccccc2oc1=O`, “inactive”.
Take `C[C@](O)(CS(=O)(=O)c1ccc(F)cc1)C(=O)Nc1ccc(C#N)c(C(F)(F)F)c1`: the call was inactive.
In the case of `Nc1ccccc1` it was “inactive”; in that of `C[C@]12CCC(=O)C=C1CC[C@@H]1[C@@H]2CC[C@]2(C)C(=O)CC[C@@H]12`, “inactive”.
With `Clc1ccc(C(c2ccc(Cl)cc2)C(Cl)(Cl)Cl)cc1`, the call was inactive.
Next, `CC(C)(C)NCC(O)c1cc(Cl)c(N)c(C(F)(F)F)c1` (stereo not given): “inactive”; `C[C@]12CCC(=O)C=C1CC[C@@H]1[C@H]3CC[C@](C)(O)[C@@]3(C)CC[C@@H]12`: “inactive”.
As to `O=P1(N(CCCl)CCCl)NCCCO1` (stereo not given), the compound was classed as inactive.
In the case of `CC(=O)OCC1=C(C(=O)O)N2C(=O)[C@@H](N)[C@H]2SC1` it was “inactive”; in that of `CCN(CC)C(=O)[C@@H]1C=C2c3cccc4[nH]cc(c34)C[C@H]2N(C)C1`, “inactive”.
In the case of `CC(C)(C)NCC(O)c1ccccc1Cl` (stereo not given) it was “inactive”; in that of `COP(=S)(OC)Oc1cc(Cl)c(Cl)cc1Cl`, “inactive”.
In the case of `Oc1ccc(Cl)cc1`, the call was inactive.
Next, `C=CCC1([C@H](C)CCC)C(=O)NC(=O)NC1=O`: “inactive”; `c1ccc(CN2CCNCC2)cc1`: “inactive”.
Regarding `COc1cc(CCN)cc(OC)c1OC`, the result was inactive.
As for `CN1C(=O)COc2c(C(=O)NC3CN4CCC3CC4)cc(Cl)cc21` (stereo not given), the call was inactive.
For the compound `CCN(CC)CCc1c[nH]c2ccccc12`, the outcome was inactive.
Next, `c1ccc2c(c1)sc1ccccc12`: “inactive”; `CC(C)C[C@H](CN)CC(=O)O`: “inactive”; `CC(Cc1ccccc1)NCCn1cnc2c1c(=O)n(C)c(=O)n2C` (stereo not given): “inactive”.
Regarding `C[C@]12Cc3cn[nH]c3C[C@@H]1CC[C@@H]1[C@@H]2CC[C@@]2(C)[C@H]1CC[C@]2(C)O`, the call was inactive.
As to `C[C@@H]1CC2=CC(=O)CC[C@@H]2[C@H]2CC[C@@]3(C)[C@@H](CC[C@]3(C)O)[C@@H]21`, the call was inactive.
Next, `COP(=S)(OC)SCN1C(=O)c2ccccc2C1=O`: “inactive”.
Next, `COP(=S)(OC)Oc1ccc(SC)c(C)c1`: “inactive”; `C#C[C@]1(O)CC[C@H]2[C@@H]3CCC4=CC(=O)CC[C@]4(C)[C@H]3CC[C@@]21C`: “inactive”.
Next, `CCCN(CCC)C(=O)Cc1c(-c2ccc(Cl)cc2)nc2ccc(Cl)cn12`: “inactive”; `O=C(O)c1ccc(=O)[nH]c1`: “inactive”; `CN(C)CCc1c[nH]c2cccc(OP(=O)(O)O)c12`: “inactive”.
For `C[C@@H](N)[C@@H](O)c1ccccc1`, the compound was called inactive.
Take `CC(C(=O)c1ccccc1)N(C)C` (stereo not given): the outcome was inactive.
As for `Clc1cccc(SC2CCNCC2)n1`, the call was inactive.
In the case of `Nc1nc(N)nc(NC2CC2)n1` it was “inactive”; in that of `CCN[C@@H](C)Cc1cccc(C(F)(F)F)c1`, “inactive”; in that of `CCC(CC)(CNC(=O)CCCO)c1cccc(OC)c1`, “inactive”.
